# Screening results deposited in PubChem by several laboratories.
# PfHsp90 yeast 2: reduces growth (ATP signal) of yeast expressing P. falciparum Hsp90; S. cerevisiae expressing PfHsp90, BacTiter-Glo ATP, 48 h; yeast lacking PDR1 and PDR3 efflux regulators; inhibition, % at 9.4 µM; 0.32% of 310,000 active; AID 504621;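 active = every replicate shows inhibition above about 80%, whatever the replicate mean, limit read from the data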;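 note: 0% = DMSO neutral controls and 100% = 20 µM radicicol positive controls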
# Mot1-301 SUMO: SUMOylation pathway inhibition by Mot1-301 growth rescue | S. cerevisiae Mot1-301 growth rescue, ATP luminescence, 38.5C; percent above DMSO median, 100 means doubled | growth rescue, % at 18.8 µM | 1% of 320,000 active;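 active = every valid replicate shows activation above 250% relative to neutral control wells; inactive = the rest, any valid replicate at or below 250%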;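 note: OY570 slx delta 5 strain wells were the positive control but not used for scaling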
# tim23-1 inh: inhibits growth of tim23-1 mutant yeast. S. cerevisiae tim23-1 growth, BacTiter-Glo luminescence, 24 h. inhibition, % at 20 µM. 1.3% of 330,000 active. AID 463212;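 active = growth inhibition of the mutant yeast at or above 50%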;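 note: temperature-sensitive mutant grown at 25 °C; plate controls were DMSO-treated mutant yeast for no effect and medium wells lacking yeast for full effect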
# TIM10 inh: growth inhibitors of TIM10 yeast strain; 1.4% of 330,000 active; S. cerevisiae TIM10 strain growth, BacTiter-Glo luminescence, 24 h; inhibition, % at 10 µM;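 active = inhibition of 40% or more at the single tested concentration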;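 note: wild-type TIM10 isogenic control strain grown at permissive 25 °C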
# tim10-1 inh: growth inhibitors of tim10-1 mutant yeast; 2.2% of 330,000 active; S. cerevisiae tim10-1 ts strain growth, BacTiter-Glo, 24 h; inhibition, % at 20 µM;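 active = inhibition of at least 40%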;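 note: mutant grown at 25 °C; 0% = DMSO wells with yeast and 100% = wells holding no yeast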
# tim23-1 confirm: confirmation of tim23-1 mutant yeast growth inhibitors | shares compounds with tim23-1 inh | S. cerevisiae tim23-1 growth, BacTiter-Glo luminescence, 24 h | inhibition, % at 20 µM | 83% of 4,400 active;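 active = inhibition above about 39% in either of two replicate wells at 20 µM, limit read from the data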;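 note: temperature-sensitive tim23-1 mutant grown at 25 °C; 0% = DMSO wells with yeast and 100% = medium wells without yeast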
# * marks the source's active call; other numbers are inactive results; . = no result shown. The list is not random: actives were taken first. Their share in the collection is about 4.4%.
SMILES,PfHsp90 yeast 2,Mot1-301 SUMO,tim23-1 inh,TIM10 inh,tim10-1 inh,tim23-1 confirm
Cc1ccc(/C(N)=N/OC(=O)c2cccc(Cn3cc(C(F)(F)F)ccc3=O)c2)cc1,-4,1,59*,23,39,60*
COc1ccc(Nc2nc3ccccc3n3cnnc23)cc1Cl,4,5,57*,12,21,5
N#C/C(=C\c1coc2ccc(O)cc2c1=O)C(=O)Nc1nc2ccccc2s1,-12,89,31,33,3,.
N#C/C(=C\c1ccccc1)C(=O)Nc1ccccn1,-1,22,53*,30,14,25
CC(C)(C)c1csc(NC(=O)c2ccc(Cl)s2)n1,-41,48,70*,5,26,74*
CCCC(=O)NC(c1ccccc1Cl)c1ccc2cccnc2c1O (stereo unspecified),113*,1,50*,-22,4,53*
CCC(=O)NC(c1cc(Cl)c2cccnc2c1O)C(C)C (stereo unspecified),-1,7,52*,-17,38,53*
O=C(Nc1cccc(F)c1)c1cccnc1NCCc1ccccc1,-16,8,54*,20,21,54*
O=C(COC(=O)C1(c2ccccc2)CC1)NNC(=O)c1ccccc1,-7,6,11,11,-2,.
CCn1c(SCC(=O)Nc2nc3ccc(C)cc3s2)nc2c(c1=O)SC(C)C2 (stereo unspecified),-49,11,52*,-4,33,47*
NC(=O)NC(Cc1ccccc1)C(=O)NCCCSc1ccccc1 (stereo unspecified),7,-16,2,7,9,.
Cc1ccc(N2C(=O)CC(SCC(=O)Nc3ccc(S(N)(=O)=O)cc3)C2=O)cc1 (stereo unspecified),4,114,24,1,29,.
C=CCNC(=O)c1cc2c(=O)n3ccccc3nc2s1,17,-10,-7,10,14,.
CC(OC(=O)c1cccc(-n2cnnn2)c1)C(=O)NC1(C#N)CCCCC1 (stereo unspecified),-4,19,2,3,-2,.
Cc1nc(Nc2ccccc2)sc1C(=O)Nc1ccccc1,-1,-29,55*,12,-12,53*
CCOc1ccccc1NC(=S)NC(=O)c1ccco1,-14,.,54*,27,38,35
CC(C)(O)CCC(C)(C)O,2,-11,-10,-1,-5,.
COc1cc(NC(=O)COc2ccc(-n3cnnn3)cc2)cc(OC)c1OC,-18,-8,16,8,18,.
COc1cc(C(=O)COC(=O)C2CCCCC2)cc(OC)c1OC,-2,-3,34,10,13,.
Cn1c(=O)c2c(nc(CN3CCc4ccccc4C3)n2Cc2cccc(Cl)c2)n(C)c1=O,-1,23,51*,36,37,54*
O=C(/C=C/c1ccccc1)c1ccccc1,-14,-5,13,5,18,.
O=C(O)c1ccc(N=Cc2c(O)ccc3ccccc23)cc1,5,42,58*,12,8,56*
Cc1ccc2nc(NC(=O)c3ccco3)sc2c1,27,-12,64*,26,37,38
O=c1[nH]cc(N=Cc2cc(Cl)cc(Cl)c2O)c(=O)[nH]1,-9,56,34,37,26,.
COc1ccc(/C=C(\C#N)C(=O)NC(C)c2ccccc2)cc1O (stereo unspecified),-2,78,56*,19,29,44*
SMILES,PfHsp90 yeast 2,Mot1-301 SUMO,tim23-1 inh,TIM10 inh,tim10-1 inh,tim23-1 confirm
N#C/C(C(N)=O)=c1/ccc2c(c1)N1C3=C(CCCC3)CC3CCCCC31N=2 (stereo unspecified),.,-54,63*,19,26,52*
COC(=O)c1ccc2nc(NC(=O)C3CC3)sc2c1,12,15,51*,33,34,50*
COc1ccc2occ(C(=O)c3ccc(N)cc3)c2c1,4,-10,47,19,26,.
O=C(N/N=C/C=C\c1ccco1)c1cccs1,7,11,64*,23,9,53*
CC(=O)Nc1ccc(-c2c(C)cc3oc(=O)cc(-c4ccccc4)c3c2C)cc1,-61,.,50*,3,28,33
COCCn1c(SCC(=O)Nc2cccc(C)c2)nnc1C(C)C,19,14,50*,12,8,16
CCC(=O)NC(c1ccc(C)cc1)c1ccc2cccnc2c1O (stereo unspecified),112*,-6,62*,2,1,58*
CC1CCN(C(c2ccc(N(C)C)cc2)c2nnnn2Cc2ccc(F)cc2)CC1 (stereo unspecified),12,18,41,27,39,.
CC1CCC(NS(=O)(=O)c2ccc(N3CCCC3=O)cc2)CC1 (stereo unspecified),3,-3,18,4,17,.
Cc1cc(N=Cc2cc(Br)ccc2O)no1,.,6,67*,8,36,34
Cn1c2c(c(=O)n(C)c1=O)NC1(N2)C(=O)Nc2ccccc21 (stereo unspecified),-2,164,3,-13,15,.
O=Cc1cc2ccccc2nc1SCc1ccc(Cl)c(Cl)c1,-56,8,60*,8,19,44*
Cc1ccc(/C=N/NC(=O)c2cc3c(ccc4ccccc43)o2)o1,13,.,56*,14,-33,46*
CCCCN(C(=O)CCC(=O)Nc1cc(C)on1)C(C(=O)NC1CCCC1)c1ccccc1OCC (stereo unspecified),9,13,21,-12,17,.
O=C(Nc1ncnc2sc3c(c12)CCCCC3)c1ccccc1,.,10,42,29,30,.
COc1ccc([C@@H]2[C@@H]3C(=O)N(C(C)(C)C)C(=O)[C@@H]3[C@]3(Cc4ccccc4)C(=O)N(c4ccc(C)cc4)C(=O)N23)cc1,-10,-10,13,-4,4,.
Cn1c(SC/C=C/c2ccccc2)nnc1-c1cccs1,3,-21,57*,-4,6,45*
CCC(=O)NC(c1cccs1)c1cc(Cl)c2cccnc2c1O (stereo unspecified),102*,-6,51*,35,28,70*
CC(C)(C)n1nnnc1C(c1cccnc1)N1CCN(c2cccc(C(F)(F)F)c2)CC1 (stereo unspecified),18,46,-83,-51,-26,.
O=C(N/N=C/CCc1ccccc1)c1ccccc1,-3,-5,55*,6,-3,6
COc1ccc(CN(C)C(=O)c2cc(-c3ccc(OC)c(OC)c3)nc3ccccc23)c(OC)c1,7,-15,22,13,9,.
Cc1ccc(N(C(=O)CS(=O)CC(=O)Nc2ccc(F)cc2)C(C)C(=O)NC(C)(C)C)cc1 (stereo unspecified),-1,-11,19,7,16,.
CCNC(=O)c1ccc(C2SCC(=O)N2Cc2ccco2)cc1 (stereo unspecified),9,-3,13,0,3,.
C/C(=N\Nc1ccc(Cl)cc1)c1ccncc1,9,15,54*,22,28,-15
CC(NC(=S)NC(=O)c1ccccc1)c1ccccc1 (stereo unspecified),7,40,50*,1,28,42*
CCc1cc(-c2n[nH]c(=S)n2CC)cs1,0,-11,34,7,14,.
N#Cc1c(SCC(=O)Nc2nccs2)sc2c(O)cc(=O)[nH]c12,9,7,-1,-6,-4,.
